Test systems include NCI-H23 lung; NCI-H226 lung; NCI-H322M lung; HOP-62 NSCLC; NCI-H460 lung; HOP-92 NSCLC; NCI-H522 lung; A549/ATCC NSCLC; 786-0 renal; COLO 205 colon.
Test in all cases: NCI-60 one-dose screen, 48 h (100 = growth as untreated, 0 = no growth, -100 = all killed)
Common to all, as to settings: 10 µM unless noted

This is part of a sample that, as a whole, favours compounds with a hit. Of some 83,000 tested, about 20% had one in any assay.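 Activity criterion: percent growth below 10, measured after cells in 96-well plates were exposed to a single compound concentration for 48 hours.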 A number with no mark means an inactive call. Activity calls are given as the source filed them.

Consider `CCN(CC)c1ccc2[nH]c3c(C(N)=O)cc(=O)c(=O)c=3oc2c1`, for which the growth in the test with NCI-H23 lung is -28.2% (active); in the test on NCI-H226 lung it was 7.46% (active); with NCI-H322M lung, -9.42% (active); in the test on HOP-62 NSCLC, -11.8% (active); in the test on NCI-H460 lung, -31.8% (active); in the test with HOP-92 NSCLC, 26%. For the same compound, the growth is -39.7% (active) with NCI-H522 lung, -5.31% (active) in the test with A549/ATCC NSCLC, 15% with 786-0 renal and 1.25% (active) in the test with COLO 205 colon.

Turning to `COc1cc2c(cc1O)CCN1C[C@@H](CC(C)C)[C@@H](O)C[C@@H]21`, the growth in the test on NCI-H23 lung is 99.9%; in the test with NCI-H226 lung, 96.6%; in the test on NCI-H322M lung, 105%; in the test on HOP-62 NSCLC, 93.5%; in the test on NCI-H460 lung, 116%; in the test on HOP-92 NSCLC, 63.8%. Further, the growth was 93.6% in the test on NCI-H522 lung, 107% with A549/ATCC NSCLC, 92% with 786-0 renal and 127% in the test with COLO 205 colon.

With `Cc1cc(N/N=C/c2nc(-c3ccc(Br)cc3)oc2C)c2cc(Br)ccc2n1`, the growth was 103% in the test with NCI-H23 lung; 113% in the test on NCI-H226 lung; 82.8% with NCI-H322M lung; 105% with HOP-62 NSCLC; -13.1% (active) in the test on NCI-H460 lung; 78.8% with HOP-92 NSCLC. Further, the growth is 48% in the test on NCI-H522 lung, 32.8% in the test with A549/ATCC NSCLC, 29.2% in the test on 786-0 renal and 99.7% in the test on COLO 205 colon.

As for `COc1cccc(/C=C/C(=O)Nc2cc(OC)c3c(c2)OCO3)c1`, the growth in the test with NCI-H23 lung is 97.1%; in the test with NCI-H226 lung, 99.2%; in the test on NCI-H322M lung, 102%; with HOP-62 NSCLC, 99.7%; in the test on NCI-H460 lung it was 100%; in the test on HOP-92 NSCLC it was 86.5%. The growth with NCI-H522 lung is 87.4%; in the test on A549/ATCC NSCLC, 98.3%; in the test with 786-0 renal it was 91.3%; with COLO 205 colon it was 109%.

Consider `CC(C)CSc1nc(NN)c(C#N)c(-c2ccccc2)n1`, for which the growth in the test on NCI-H23 lung is 99.7%; with NCI-H226 lung, 89.1%; in the test with NCI-H322M lung it was 89.5%; with HOP-62 NSCLC it was 94.1%; in the test with NCI-H460 lung, 97.4%; in the test on HOP-92 NSCLC, 108%. For the same compound, the growth is 88.2% in the test on NCI-H522 lung, 105% with A549/ATCC NSCLC, 98.4% in the test on 786-0 renal and 111% in the test with COLO 205 colon.

On to `COC1=C(OC)C(=O)C(CCCCCCCCCC[P+](c2ccccc2)(c2ccccc2)c2ccccc2)=C(C)C1=O`, for which the growth was -8.24% (active) in the test with NCI-H23 lung; -19.5% (active) with NCI-H226 lung; -17.9% (active) in the test on NCI-H322M lung; -19.5% (active) in the test on HOP-62 NSCLC; -52.1% (active) in the test on NCI-H460 lung; -47.3% (active) with HOP-92 NSCLC. Moreover, the growth in the test with NCI-H522 lung is 2.62% (active); with A549/ATCC NSCLC, -4.09% (active); in the test on 786-0 renal, -57.8% (active); in the test with COLO 205 colon it was -93.3% (active).

As for `NC1N=C(SCC(=O)N2CCN(c3cc4c(cc3F)c(=O)c(C(=O)O)cn4C3CC3)CC2)NC(=O)/C1=C/c1ccc(Cl)cc1` (stereo not given), the growth was 103% with NCI-H23 lung; 106% in the test with NCI-H226 lung; 107% with NCI-H322M lung; 103% with HOP-62 NSCLC; 110% in the test with NCI-H460 lung; 114% in the test with HOP-92 NSCLC. Further, the growth is 94.7% in the test with NCI-H522 lung, 103% in the test with A549/ATCC NSCLC, 103% in the test on 786-0 renal and 115% in the test on COLO 205 colon.

Regarding `Cn1ccc(=O)c(S(N)(=O)=O)c1`, the growth in the test with NCI-H23 lung is 95.6%; with NCI-H226 lung, 108%; in the test with NCI-H322M lung, 108%; in the test with HOP-62 NSCLC it was 92.4%; in the test with NCI-H460 lung it was 102%; in the test with HOP-92 NSCLC, 89.3%. In addition, the growth with NCI-H522 lung is 96.2%; in the test on A549/ATCC NSCLC it was 99.7%; in the test with 786-0 renal, 103%; with COLO 205 colon, 117%.

For the compound `CCC(=O)Oc1ccc(/C(=C(/C)Cc2cccc(OC)c2)c2ccc(OCCN(C)C)cc2)cc1`, the growth in the test with NCI-H23 lung was 94.2%; in the test with NCI-H226 lung, 111%; in the test with NCI-H322M lung, 94.5%; in the test on HOP-62 NSCLC, 108%; in the test on NCI-H460 lung, 90.1%; in the test on HOP-92 NSCLC, 67.2%. For the same compound, the growth with NCI-H522 lung was 87.6%; in the test with A549/ATCC NSCLC, 97.7%; in the test on 786-0 renal, 79.7%; in the test on COLO 205 colon it was 102%.

For `CCCCN(CCCC)C(=N)c1ccnc2ccccc12`, the growth in the test on NCI-H23 lung was 108%; in the test with NCI-H226 lung, 116%; with NCI-H322M lung, 110%; in the test with HOP-62 NSCLC, 119%; in the test on NCI-H460 lung, 108%; in the test on HOP-92 NSCLC it was 96.4%. In addition, the growth is 102% in the test on NCI-H522 lung, 96.7% in the test with A549/ATCC NSCLC, 115% in the test with 786-0 renal and 125% in the test with COLO 205 colon.

As for `O=C(Nc1cccc(-n2cc(-c3ccncc3)c(-c3ccc(Cl)c(O)c3)n2)c1)c1ccc(N2CCOCC2)c(C(F)(F)F)c1`, the growth with NCI-H23 lung was 61.3%; with NCI-H226 lung, 107%; with NCI-H322M lung, 82.1%; in the test on HOP-62 NSCLC it was 40.4%; in the test with NCI-H460 lung, 5.81% (active); with HOP-92 NSCLC it was 10.2%. The growth was 39.6% in the test with NCI-H522 lung, 31.4% in the test on A549/ATCC NSCLC, 59.6% with 786-0 renal and 96.1% in the test on COLO 205 colon.

`O=C1/C(=C/c2ccc([N+](=O)[O-])cc2)CN(C(=O)CCN2CCC(=NO)CC2)C/C1=C\c1ccc([N+](=O)[O-])cc1`: the growth in the test with NCI-H23 lung is 0.382% (active); with NCI-H226 lung it was 15.1%; in the test on NCI-H322M lung it was -18.7% (active); with HOP-62 NSCLC, -21.9% (active); with NCI-H460 lung it was -46.3% (active); in the test with HOP-92 NSCLC, -10.4% (active). In addition, the growth in the test with NCI-H522 lung is -76.8% (active); in the test with A549/ATCC NSCLC it was 21.3%; in the test with 786-0 renal, -37.1% (active); with COLO 205 colon, -65.3% (active).

Take `CN(C)c1cccc2c(S(=O)(=O)/N=C(\N)Nc3nc4ccccc4s3)cccc12`: the growth is 66.6% in the test on NCI-H23 lung; 69.8% in the test with NCI-H226 lung; 83.4% in the test on NCI-H322M lung; 40.6% in the test on HOP-62 NSCLC; 30.3% with NCI-H460 lung; 60.2% with HOP-92 NSCLC. Further, the growth with NCI-H522 lung is 30.1%; with A549/ATCC NSCLC it was 52.3%; with 786-0 renal, 77.6%; in the test on COLO 205 colon, 85.6%.

Turning to `CC(=O)c1cc2c(N)c(C(=O)Nc3cccc4c3OCCO4)sc2nc1C`, the growth was 96% in the test with NCI-H23 lung; 88.9% in the test with NCI-H226 lung; 100% in the test on NCI-H322M lung; 80.7% in the test on HOP-62 NSCLC; 82.1% in the test on NCI-H460 lung; 99.2% in the test on HOP-92 NSCLC. In addition, the growth in the test on NCI-H522 lung was 67.7%; with A549/ATCC NSCLC it was 71.4%; in the test on 786-0 renal, 97.9%; in the test on COLO 205 colon, 86.6%.

The record behind these values is PubChem BioAssay (NCI).
